From PubChem BioAssay
Cycloheximide cs: counter-screen for Shiga toxin inhibitors: cycloheximide protein synthesis inhibition | cell reporter, cycloheximide protein synthesis inhibition counterscreen | max response, % | hit rate 12% among 300,000; in the data active = max response mostly above about 13%, no sharp cut-off; inactive = mostly below about 14%; note: read at 38.3 µM for the half of the compounds with a filed dose
HCV inh: blocks hepatitis C virus. Huh7.5.1 HCVcc-Cre infection, luciferase reporter, 44 h. Potency, µM (titrated, usually from 41.8 µM), most hits filed as inhibitors. hit rate 3.4% among 340,000
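A cell-based infection assay in which seeded cells (1,000 per well) receive test compound after 4 h, are inoculated with HCVcc-Cre at approximately 0.5 moi, and are incubated 44 h before luminescence detection.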
Shiga inhibitor: Shiga toxin inhibition. Vero cells, Shiga toxin protein synthesis inhibition reporter. inhibition, % at 38.7 µM. hit rate 9.2% among 290,000; in the data active = inhibition mostly above about 28%, no sharp cut-off; inactive = mostly below about 43%
Pf growth 96h: P. falciparum growth inhibition at 96 hours; P. falciparum luciferase reporter growth, 96 h; Potency, µM (top dose mostly 28.7 µM), actives largely listed as inhibitors; hit rate 6.9% among 320,000; AID 504834
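Infected RBCs, 2% Hct / 0.05% parasitemia final; luciferase-reporter P. falciparum; cpd 96 h, 37 C, 5% CO2; luciferase detection reagent; luminescence.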
AMA1 RON2 block: inhibitors of Plasmodium falciparum AMA1-RON2 interaction. AlphaScreen AMA1-biotinylated RON2 peptide binding. Potency, µM (top dose mostly 58.2 µM), hits mostly inhibitors. hit rate 0.2% among 360,000. AID 720542; note: nearly all actives have a fitted effect of over 45% in size
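AMA1 (3D7) with his tag at 25 nM final met compounds first, then biotinylated RON2 peptide at 25 nM; detection used donor plus acceptor beads, 10 µg/mL apiece, read by AlphaScreen after 30 min at room temperature.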
Pf growth 48h: inhibits P. falciparum growth in the first generation, 48 h; AID 504832; hit rate 5.9% among 310,000; Potency, µM (top dose mostly 28.7 µM), usual class: inhibitors; P. falciparum luciferase growth in erythrocytes, 48 h
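Read-out is firefly luciferase luminescence from an integrated reporter in P. falciparum, so falling signal marks reduced parasite growth. Infected erythrocytes were at 2% hematocrit and 0.1% parasitemia (final) in Albumax-supplemented RPMI 1640.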
Hits are given with their value; n = inactive; u = inconclusive; x = not tested or not shown; [ ] = dose if it differs, or a comment. This is a sample that favours compounds with a hit; in the whole collection about 21% have one here. Unless noted, calls come from the whole dose curve; as a rule, active = well fitted curve in the direction sought with a large enough effect; inconclusive = small, poorly fitted or top-dose-only effect, or another doubt; inactive = no such curve, though single readings can be large; an effect the other way counts as inactive or inconclusive.

SMILES | Cycloheximide cs | HCV inh | Shiga inhibitor | Pf growth 96h | AMA1 RON2 block | Pf growth 48h
C[C@@H]1CN([C@@H](C)CO)C(=O)CCCn2nncc2CO[C@H]1CN(C)C(=O)c1ccc(N2CCN(C)CC2)cc1 | x | x | x | x | n | x
Cc1cccc(NC(=O)Nc2cccc(F)c2)n1 | 52 | n | 79 | n | n | n
Cc1ccc2nc(C(=O)N3CCCC(Nc4ccc(F)cc4)C3)cn2c1 (stereo not drawn) | 28 | n | 81 | n | n | n
Brc1ccccc1-c1nnc(CSc2nnnn2-c2ccccc2)o1 | 29 | n | 54 | n | n | n
COc1ccccc1C1NC(=O)NC(C)=C1C(=O)OCC1CCCCC1 (stereo not drawn) | x | x | x | x | n | x
Cc1cc2cc(CNC(=S)NC3CCCCC3)ccc2[nH]1 | n | 10µM | n | n | n | n
Cn1c(=O)c2c(nc(SCCN3CCOCC3)n2Cc2ccc(F)cc2)n(C)c1=O | n | n | n | u | n | n
Nc1nc(CSc2nc3ccccc3[nH]2)cs1 | 25 | n | 47 | n | n | n
Cc1cc(NC(=O)COc2ccc3ccccc3c2)no1 | 31 | n | n | u | n | n
Cn1cc(C=C2C(=O)Nc3cccnc32)c2ccccc21 | 30 | x | 32 | x | x | x
CCC1(c2ccccc2)NC(=O)N(CC(=O)Nc2ccc(OC)nc2)C1=O (stereo not drawn) | n | n | n | n | n | n
COc1cccc(C(=O)NC(=S)Nc2ccc(N3CCCC3)cc2)c1 | n | u | n | n | 25µM | u
Cc1nn(CC(=O)NCc2ccccc2)c(C)c1[N+](=O)[O-] | n | n | n | u | n | n
CN(C(=O)C1CCCO1)c1nnc(-c2cnccn2)s1 (stereo not drawn) | n | n | n | 3.3µM | n | n
CCC(=O)N1CCc2cc(CNS(=O)(=O)c3cc(OC)ccc3OC)ccc21 | n | x | n | x | x | x
CC(=O)c1ccc(Nc2ccc(-c3ccccc3F)nn2)cc1 | 42.8 | n | n | n | n | n
COc1ccc2cc(CCNC(=O)c3ccco3)c(=O)[nH]c2c1 | 58 | n | 95 | u | n | n
CC(=O)OC1CCC2(C)C3CCC4(C)C(OC(C)=O)CCC4C3C(C)C2(O)C1 (stereo not drawn) | x | n | x | x | n | x
COc1cccc(C(=O)C2CCCN(C(=O)CCc3scnc3C)C2)c1 (stereo not drawn) | 21.8 | n | n | u | n | n
COc1cc(NC(=O)C/C(C)=N/NC(=O)c2cccs2)c(OC)cc1Cl | 25 | n | 67 | n | n | n
COc1ccc(OCC(=O)N2CCCC(Nc3ccc(C)c(C)c3)C2)cc1 (stereo not drawn) | x | x | x | x | n | x
Cn1c(=O)c(C(=O)COC(=O)c2cc(C(F)(F)F)nc3ccccc23)c(N)n(Cc2ccccc2)c1=O | n | n[8.37 µM] | n | u | x | 12µM
CCCCn1c(SC(C)C(=O)NCC2CCCO2)nc2cc(C(=O)OC)ccc2c1=O (stereo not drawn) | x | u | x | 8.28µM | n | 5.86µM
Cc1ccc(C)c(NC(=O)C2C3CCCC2C3c2ccccc2)c1 (stereo not drawn) | n | n | n | 12µM | n | n
Cc1ccc(S(=O)(=O)N2CCCCC2)cc1C(=O)NCCC1=CCCCC1 | x | u | x | u | n | u
SMILES | Cycloheximide cs | HCV inh | Shiga inhibitor | Pf growth 96h | AMA1 RON2 block | Pf growth 48h
CCCn1c(N)c(N(CCOC)C(=O)CSc2c(Cl)cccc2Cl)c(=O)[nH]c1=O | x | n | x | x | n | x
COc1ccccc1N(Cc1ccccc1)S(=O)(=O)c1cccc(C(=O)N2CCCCC2)c1 | x | n | x | x | n | x
COc1cccc2c1cc1c(=O)n(CC(=O)NCCCN3CCCCC3)nc(C)n12 | n | n | n | u | n | n
COc1ccc(C(=O)c2ccc(C)cc2)c(O)c1 | x | x | x | n | x | n
CC(C)(C)c1ccc(C(=O)N2[C@H](COCc3ccccc3)C=CS2(=O)=O)cc1 | x | x | x | x | n | x
Cn1cc(/C=C2\SC(=O)N(c3ccc(O)cc3)C2=O)c2ccccc21 | 44.9 | u | 90.6 | u | n | u
COC(=O)C1CCN(C(=O)COC(=O)c2oc3ccc(OC)cc3c2C)CC1 | n | n | n | n | n | n
COC(=O)c1ccc(N)cc1O | n | n | n | 10µM | n | x
Cc1ccccc1NC(=O)c1ccc2c(O)c(S(=O)(=O)c3ccccc3)c(=O)[nH]c2c1 | n | n | n | u | n | n
O=Cc1sc(N2CCOCC2)nc1-c1ccccc1 | n | x | n | n[5.75 µM] | x | n
COc1ccccc1C(=O)C1CCCN(C(=O)c2snnc2C)C1 (stereo not drawn) | n | n | n | n | n | u
CCN1CCN(CC(=O)c2ccc(C)cc2)CC1 | n | n | n | n | n | x
COc1ccc(C(=O)Nc2ccc3oc(-c4cccnc4)nc3c2)cc1OC | n | n | n | u | n | u
Cc1ccccc1-c1nnc(-c2cccc3ccccc23)o1 | x | n | x | x | n | x
Cc1c(Cc2ccccc2)c(=O)oc2cc(OCC(=O)NCC3CCC(C(=O)O)CC3)ccc12 (stereo not drawn) | n | u | n | 12µM | n | u
CCCCc1nc2cc(C(=O)N3CCC[C@H]3CO)ccc2o1 | 20 | n | 39 | u | n | n
COc1ccc(N2CCN(c3ccc(NC(=O)NN)cc3)CC2)cc1 | n | n | x | 12µM | n | n
Nc1ccccc1Nc1ccccc1 | n | n | n | u | n | n
COc1ccccc1-c1cnc(C(O)c2ccc(CN3CCCCC3)cc2)[nH]1 (stereo not drawn) | x | x | x | x | n | x
Cc1ccc(NC(=O)CCS(=O)(=O)c2cccc3nonc23)cc1Cl | n | n | n | n | n | n
O=C(O)CCc1ccc(-c2ccc(F)cc2)n1CC(=O)O | n | n | n | n | n | n
Cn1cc(/C=C2\C(=O)NC(=O)N(c3ccccc3)C2=O)c2ccccc21 | n | n | n | n | n | n
Nc1ccccc1-c1nc2ccccc2[nH]c1=O | 58 | n | 80 | n | n | n
CC(C)C(=O)N1CCN(c2ccccc2NC(=O)Cc2ccc(Cl)cc2)CC1 | n | u | n | n[5.75 µM] | n | 13.1µM
CC(C)Cc1nc(NCCN2CCOCC2)c(C#N)c2c1COC(C)(C)C2 | n | n | n | x | n | 12µM
O=C(COc1coc(CN2CCc3ccccc3C2)cc1=O)Nc1cccc([N+](=O)[O-])c1 | x | u | x | u | n | 12µM
O=C(CCc1nnc(CCCc2ccccc2)o1)NCCc1ccccc1 | 22 | n | 43 | n | n | n
N#Cc1cn(CCOc2ccccc2F)c2ccccc12 | 18 | n | n | x | n | 2.9µM
